# Results published in PubChem BioAssay (NCATS).
# Records with an inconclusive call do not appear. A call without a number means that no potency is given here. Unmarked numbers belong to inactive results. Calls of active or inactive are those of the source. Calls follow the shape of the dose curve; as a rule, active = well fitted curve in the direction sought with a large enough effect; inconclusive = small, poorly fitted or top-dose-only effect, or another doubt; inactive = no such curve, though single readings can be large; an effect the other way counts as inactive or inconclusive.
# How the values were obtained:
# [1] = target: N-terminal Xaa-Pro-Lys N-methyltransferase 1 (Homo sapiens) (UniProt Q9BV86); experiment: qHTS Assay for Inhibitors of N-terminal methyltransferase 1 (NTMT1): LOPAC validation of the NTMT1 SAHH-coupled ThioGlo3 Assay (AID 1347143);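 also: SAH from peptide methylation measured as thiol fluorescence via SAHH coupling and ThioGlo3; nearly all actives have a fitted effect of over 70% in size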; also: potency is read from the fitted curve at half-maximal effect
# How it was run: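 Recombinant human NTMT1 (125nM) was pre-incubated 1 min at room temperature with compounds over a concentration range, then a mix of 100uM SAM, 10uM SAHH and 15uM ThioGlo3 (concentrations in added reagent) was added. ThioGlo3 fluorescence (ex 340/em 450nm) after 30 min was normalized to the initial reading.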
# [2] = system: Zika virus NS2B-NS3 protease (unlinked); experiment: Optimization of GU AMC qHTS for Zika virus inhibitors: Unlinked NS2B-NS3 protease assay (AID 1347151); also: nearly all actives have a fitted effect of over 80% in size; also: potency is read from the fitted curve at half-maximal effect; as to activity change, negative = inhibition: series mostly up to about 52 µM
# How it was run: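 Noncovalent NS2B hydrophilic domain–NS3 protease complex (25 nM final) in 10 mM Tris-HCl pH 8.0, 0.01% Tween 20; AMC substrate, room temperature 15 min (~20% conversion); fluorescence change normalized, 4-parameter Hill fit.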
# [3] = system: Zika virus NS2B-NS3 protease; experiment: Primary screen GU AMC qHTS for Zika virus inhibitors (AID 1347154); also: nearly all actives have a fitted effect of over 70% in size
# How it was run: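 Unlinked Zika NS2B hydrophilic domain–NS3 protease complex at 25 nM in 10 mM Tris-HCl pH 8.0, 0.01% Tween 20, with an AMC peptide substrate. Fluorescence change (340/450 nm) over 15 min at room temperature, normalized to controls, fitted to 4-parameter Hill.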
# [4] = target: Lysine-specific demethylase 5B (Homo sapiens) (UniProt Q9UGL1); experiment: Optimization screen for KDM5B Histone Demethylases FDH coupled qHTS against the LOPAC library (AID 1347166)
# How it was run: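 KDM5BDeltaAP (200nM final) preincubated 10 min with compound, then 12.5uM H3K4Me3, 25uM a-ketoglutarate, ascorbate, Fe(II), NAD+ and FDH added; 50mM HEPES pH 7.5, 0.01% Tween-20. NADH fluorescence (340/450 nm) change over 30 min, room temperature.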
# [5] = system: Zika virus NS2B-NS3 protease (linked construct); experiment: Primary screen NINDS Rhodamine qHTS for Zika virus inhibitors (AID 1347160); also: nearly all actives have a fitted effect of over 55% in size
# How it was run: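 Purified NS2B-NS3 protease with the NS2B hydrophilic domain joined by a flexible linker (25 nM) in 10 mM Tris-HCl pH 8.0, 0.01% Tween 20, preincubated 15 min at RT with compound; Rhodamine110 peptide substrate 1.5 µM; fluorescence change over 15 min; 4-parameter Hill fit.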
# [6] = qHTS of pediatric cancer cell lines to identify multiple opportunities for drug repurposing: Confirmatory screen for RD cells (AID 1347124);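 also: cells exposed to compound for 48 h before viability readout; nearly all actives have a fitted effect of over 65% in size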
# How it was run: (§1)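 Viability after 48 h compound treatment at 37C, 500-1,000 cells/well, read as ATP luminescence with CellTiter-Glo. Primary screens used 11-point (MIPE, 0.78 nM-46 µM) or 8-point (NPC, 0.59 nM-46 µM) final concentrations; follow-up screens used 11-point dilutions.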
# [7] = qHTS of pediatric cancer cell lines to identify multiple opportunities for drug repurposing: Confirmatory screen for Rh18 cells (AID 1347125); also: nearly all actives have a fitted effect of over 55% in size
# How it was run: as §1
# [8] = qHTS of pediatric cancer cell lines to identify multiple opportunities for drug repurposing: Confirmatory screen for Rh30 cells (AID 1347126); also: nearly all actives have a fitted effect of over 55% in size
# How it was run: as §1
# [9] = qHTS of pediatric cancer cell lines to identify multiple opportunities for drug repurposing: Confirmatory screen for Saos-2 cells (AID 1347127); also: nearly all actives have a fitted effect of over 60% in size
# How it was run: as §1
# [10] = qHTS of pediatric cancer cell lines to identify multiple opportunities for drug repurposing: Confirmatory screen for SK-N-SH cells (AID 1347129);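 also: cells exposed to compound for 48 h before viability read; nearly all actives have a fitted effect of over 60% in size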
# How it was run: as §1
# [11] = system: Zika virus NS2B-NS3 protease (unlinked complex); experiment: Primary screen GU Rhodamine qHTS for Zika virus inhibitors: Unlinked NS2B-NS3 protease assay (AID 1347159); also: nearly all actives have a fitted effect of over 60% in size
# How it was run: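 Noncovalent NS2B hydrophilic domain/NS3 protease complex (25 nM final) in 10 mM Tris-HCl pH 8.0, 0.01% Tween 20, preincubated 15 min with compounds (up to 114 microM), then 1.5 microM Rhodamine110 substrate. Fluorescence change over 15 min fitted to 4-parameter Hill.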
# Sequence of N-terminal Xaa-Pro-Lys N-methyltransferase 1 (Homo sapiens) (Q9BV86 whole entry, looked up): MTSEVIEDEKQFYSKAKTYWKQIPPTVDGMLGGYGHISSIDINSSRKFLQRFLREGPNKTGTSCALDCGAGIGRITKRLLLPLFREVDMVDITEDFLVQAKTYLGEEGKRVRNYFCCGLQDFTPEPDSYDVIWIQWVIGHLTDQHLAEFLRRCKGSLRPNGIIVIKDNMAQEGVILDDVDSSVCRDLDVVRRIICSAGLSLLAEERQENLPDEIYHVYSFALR
# Sequence of Lysine-specific demethylase 5B (Homo sapiens) (Q9UGL1 whole entry, looked up): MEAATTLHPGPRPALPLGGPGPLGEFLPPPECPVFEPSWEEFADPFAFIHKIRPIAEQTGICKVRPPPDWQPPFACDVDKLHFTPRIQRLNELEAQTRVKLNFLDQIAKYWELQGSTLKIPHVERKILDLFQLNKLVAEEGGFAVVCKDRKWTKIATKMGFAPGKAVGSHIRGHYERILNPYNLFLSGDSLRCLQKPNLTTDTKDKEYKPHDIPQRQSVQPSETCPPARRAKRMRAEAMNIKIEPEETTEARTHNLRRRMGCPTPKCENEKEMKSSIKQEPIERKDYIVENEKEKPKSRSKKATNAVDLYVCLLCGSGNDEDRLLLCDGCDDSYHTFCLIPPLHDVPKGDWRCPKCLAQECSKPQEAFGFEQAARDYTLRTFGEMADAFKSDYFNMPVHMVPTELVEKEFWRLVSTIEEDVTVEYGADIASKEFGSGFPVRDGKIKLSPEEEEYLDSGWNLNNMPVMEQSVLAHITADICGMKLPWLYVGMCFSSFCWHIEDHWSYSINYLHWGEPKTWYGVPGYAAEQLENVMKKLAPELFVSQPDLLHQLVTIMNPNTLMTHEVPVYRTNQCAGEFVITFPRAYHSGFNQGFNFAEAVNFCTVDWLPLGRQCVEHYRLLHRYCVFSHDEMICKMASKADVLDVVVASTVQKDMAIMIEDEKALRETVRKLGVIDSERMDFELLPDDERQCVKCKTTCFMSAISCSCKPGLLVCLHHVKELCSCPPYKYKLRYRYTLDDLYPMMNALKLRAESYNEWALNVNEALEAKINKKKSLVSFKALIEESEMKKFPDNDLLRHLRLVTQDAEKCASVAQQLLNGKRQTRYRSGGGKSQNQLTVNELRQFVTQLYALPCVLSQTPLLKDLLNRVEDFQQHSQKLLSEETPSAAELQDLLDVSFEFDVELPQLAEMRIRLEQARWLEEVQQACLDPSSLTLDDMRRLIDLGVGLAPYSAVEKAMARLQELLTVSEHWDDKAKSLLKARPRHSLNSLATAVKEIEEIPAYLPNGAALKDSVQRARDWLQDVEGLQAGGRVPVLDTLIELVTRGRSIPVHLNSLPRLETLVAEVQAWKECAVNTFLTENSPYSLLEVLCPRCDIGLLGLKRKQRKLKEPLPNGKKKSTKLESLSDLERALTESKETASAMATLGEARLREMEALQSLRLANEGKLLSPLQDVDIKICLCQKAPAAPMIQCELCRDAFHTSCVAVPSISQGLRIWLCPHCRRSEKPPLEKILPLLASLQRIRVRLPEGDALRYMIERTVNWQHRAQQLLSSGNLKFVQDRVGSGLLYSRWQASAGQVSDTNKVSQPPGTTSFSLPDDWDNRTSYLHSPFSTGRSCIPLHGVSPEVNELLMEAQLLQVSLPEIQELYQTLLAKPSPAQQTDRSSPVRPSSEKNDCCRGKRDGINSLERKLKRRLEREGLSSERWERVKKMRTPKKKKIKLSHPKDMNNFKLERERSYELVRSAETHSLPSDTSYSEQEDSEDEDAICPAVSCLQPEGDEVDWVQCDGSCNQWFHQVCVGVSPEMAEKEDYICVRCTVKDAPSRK
smiles,measurement,setting,value
Cc1c(O)cccc1C(=O)N[C@@H](CSc1ccccc1)[C@H](O)CN1C[C@H]2CCCC[C@H]2C[C@H]1C(=O)NC(C)(C)C,Potency,[1],inactive
same,Potency,[2],inactive
same,Potency,[3],inactive
OCc1cc(C(O)CNCCCCCCOCCCCc2ccccc2)ccc1O (stereo unspecified),Potency,[1],56.2 µM (active)
same,Potency,[2],26.7 µM (active)
CN(C)CC[C@@H](c1ccc(Cl)cc1)c1ccccn1,Potency,[1],inactive
same,Potency,[2],inactive
same,Potency,[3],inactive
same,outcome,[4],inactive
C[C@H]1O[C@@H](n2cc(F)c(=O)[nH]c2=O)[C@H](O)[C@@H]1O,Potency,[1],inactive
same,Potency,[2],inactive
CNCC(O)c1ccc(O)c(O)c1 (stereo unspecified),Potency,[1],inactive
same,Potency,[2],inactive
same,Potency,[3],inactive
CC(C)c1c(C(=O)Nc2ccccc2)c(-c2ccccc2)c(-c2ccc(F)cc2)n1CC[C@@H](O)C[C@@H](O)CC(=O)O,Potency,[1],inactive
same,Potency,[2],inactive
same,Potency,[3],inactive
same,Potency,[5],inactive
C[C@](N)(Cc1ccc(O)cc1)C(=O)O,"activity change, negative = cytotoxic",[6],10.4% [at 5.01 µM]
same,"activity change, negative = cytotoxic",[7],0.623% [at 5.01 µM]
same,"activity change, negative = cytotoxic",[8],0% [at 5.01 µM]
same,"activity change, negative = cytotoxic",[9],17.6% [at 5.01 µM]
same,"activity change, negative = cytotoxic",[10],11.7% [at 5.03 µM]
same,Potency,[1],inactive
same,Potency,[2],inactive
same,"activity change, negative = inhibition",[3],-1.38% [at 4.99 µM]
same,outcome,[4],inactive
CC1=C(CC(=O)O)c2cc(F)ccc2/C1=C\c1ccc(S(C)(=O)=O)cc1,Potency,[1],inactive
same,Potency,[2],inactive
same,Potency,[3],inactive
same,outcome,[4],inactive
CN(C)CCC=C1c2ccccc2CCc2ccccc21,Potency,[1],inactive
same,Potency,[2],inactive
same,Potency,[3],inactive
same,outcome,[4],inactive
Cc1ccc2nc(N)[nH]c(=O)c2c1Sc1ccncc1,Potency,[6],inactive
same,outcome,[7],inactive
same,outcome,[8],inactive
same,Potency,[3],inactive
same,Potency,[11],inactive
same,Potency,[5],inactive
